Measured values as given in PubChem BioAssay AID1508624 (National Center for Advancing Translational Sciences (NCATS), 2021).
The campaign covered roughly 48,000 compounds. About 120 (0.25%) were called active. Another 4% or so got no clear call; they are omitted. Calls come from the whole dose curve; as a rule, active = well fitted activation curve with a large enough effect; inconclusive = small, poorly fitted or top-dose-only effect, or another doubt; inactive = no such curve, though single readings can be large or run the other way. What follows is part of a selection rich in actives, with near analogues and random picks from the rest. Entries that show only a call come without a potency.

assay: Primary qHTS for Identification of Small Molecule Activators of Huntingtin-Antisense Promoter Activity; details: HEK293 HTT-AS promoter firefly luciferase reporter, 24 h; series mostly up to 57.5 µM; note: nearly all actives have a fitted effect of over 55% in size
Excerpt: Assay Provider: Russell L. Margolis M.D.
Department Neurology, Johns Hopkins University School of Medicine, Baltimore, MD
Huntington's Disease (HD) is a neurodegenerative disorder caused by a CAG repeat expansion in exon 1 of huntingtin (HTT). While there are currently no disease-modifying treatments for HD, recent efforts have focused on development of nucleotide-based therapeutics to lower HTT expression. As an alternative to siRNA or oligonucleotide methods, we hypothesized that suppression of HTT expression might be accomplished by small molecules that either (1) directly decrease HTT expression by suppressing HTT promoter activity or (2) indirectly decrease HTT expression by increasing the promoter activity of HTT-AS, the gene antisense to HTT that appears to inhibit expression of HTT.
We developed and employed a high throughput screen for modifiers of HTT and HTT-AS promoter activity using luminescent reporter HEK293 cells; of the 52,041 compounds tested, we identified 898 replicable hits. We used a rigorous stepwise approach to assess compound toxicity and the capacity of the compounds to specifically lower huntingtin protein in 5 different cell lines, including HEK293 cells, HD lymphoblastoid cells, mouse primary neurons, HD iPSCs differentiated into cortical-like neurons, and HD hESCs. We found no compounds which were able to lower huntingtin without lowering cell viability in all assays, though the potential efficacy of a few compounds at non-toxic doses could not be excluded.
SEQUENCE No. (1, 2, 3, etc.); […] (e.g., Cells, Incubation, Reagent, etc.); VALUE and DESCRIPTION.
1; Reagent; 4 uL; 2,500 Hek293 luciferase reporter cells per wells
3; Compound; 23 nL; Control inhibitor / compound library
5; Reagent; 2.5 uL; Firefly Luc reagent; Dual-Glo Luciferase Reporter Assay System (Promega)
6; Time; 10 min; room temperature incubation
7; Detection; Luminescence; FLuc
NOTES (numbers refer to sequence above)
1; High-throughput screening, measuring luminescence from a Hek293 luciferase reporter, was performed in 1,536 well white-walled tissue-culture treated plates. 2,500 cells were plated in 4 µL of Opti-MEM per well using a Multidrop Combi Reagent Dispenser (ThermoFisher).
2; Assay plates were cultured for 24 hours.
3; Control inhibitor (PTC124; final concentration of 50 uM) and compound library (at final concentrations of 460 nM - 57.5 uM) were added to the assay plate using the Kalypsis Pintool Robotic System equipped with 1536 pinheads.
4; Cells were then incubated for 24 hours at 37 degrees C prior to luminescence measurements.
5; In all cases, luminescence was measured using the Dual-Glo Luciferase Reporter Assay System (Promega) following the manufacturer's instructions.
6; Room temperature incubation.
7; Luminescence signal was obtained using the PerkinElmer ViewLux plate reader. Results were normalized to vehicle control (0% activity) and zero RLU (-100% activity).
Potency is the fitted concentration of half-maximal effect.

Compound | activity change, positive = activation | Potency
Cc1ccc2onc(CC(=O)N3CCN(c4ccc(Cl)cc4)CC3)c2c1 | inactive | –
Cc1nn(-c2ccc(F)cc2)c(-n2cccc2)c1C(=O)N1CCN(c2ccccc2)CC1 | inactive | –
COc1cccc(C(c2c(O)cc(C)n(Cc3ccco3)c2=O)N2CCN(c3ccccc3)CC2)c1 (configuration not stated) | inactive | –
COc1ccc(CCNC(=O)c2ccc(-n3c(C)cc4c3CCCC4)cc2)cc1OC | inactive | –
Cc1ccc(OCC(=O)OCc2cc(=O)n3nc(C4CC4)sc3n2)cc1C | inactive | –
COc1ccc(CCNC(=O)c2ccc(CSCc3ccc(C)cc3)o2)cc1OC | inactive | –
COC(=O)c1cccc(Cn2nnc3sc4c(c3c2=O)CCC(C(C)(C)C)C4)c1 (configuration not stated) | inactive | –
COc1ccc(Cn2c(C(=O)O)c(CNCc3cccc(OC)c3)c3ccc(C)cc32)cc1 | inactive | –
CO[C@@H]1[C@@H](O)[C@H](O)[C@@H](n2c3c(Cl)cccc3c3c4c(c5c6cccc(Cl)c6[nH]c5c32)C(=O)NC4=O)O[C@@H]1CO | inactive | –
Cc1cccc(NC(=O)CSc2nc3c(oc4ccccc43)c(=O)n2-c2ccc(F)cc2)c1 | inactive | –
Cc1ccccc1Cn1nc(C)c(NC(=O)c2cc(-c3ccc(F)cc3)on2)c1C | inactive | –
Cc1ccc(S(=O)(=O)N2CCCc3cc(NS(=O)(=O)c4cc(C)ccc4C)ccc32)cc1 | inactive | –
COc1ccc(CNC(=O)Cn2nnc(-c3ccc(S(C)(=O)=O)cc3)n2)cc1 | inactive | –
COC(=O)c1cc(NC(=O)CCS(=O)(=O)c2cc(Br)cc3c2N(C(=O)C2CC2)CC3)cc(C(=O)OC)c1 | inactive | –
Cc1ccc(Cl)cc1N1CCN(C(=O)c2cn(C)c3ccc(S(=O)(=O)N(C)C4CCCCC4)cc3c2=O)CC1 | inactive | –
CCCCC12CN3CC(C)(CN(C1)C3c1ccc(O)c(OC)c1)C2=O (configuration not stated) | inactive | –
C=C1CCC2[C@](C)(CO)C(O)CC[C@]2(C)C1CC=C1C(=O)OCC1O (some centres not stated) | inactive | –
COc1ccccc1N1CCN(C(CNC(=O)C(=O)NCc2ccc(C)cc2)c2cccnc2)CC1 (configuration not stated) | inactive | –
Cc1ccc(CNS(=O)(=O)c2ccc(-c3cc(C(F)(F)F)on3)s2)cc1 | inactive | –
COc1ccc(NC(=O)CCc2nnc3n(CC(C)C)c(=O)c4ccccc4n23)cc1OC | inactive | –
CSc1ccccc1-c1nnc(NC(=O)c2ccc3c(c2)OCCO3)o1 | inactive | –
COc1ccc(Cn2c(=O)c3oc4ccccc4c3n(CC(=O)Nc3ccc(F)cc3F)c2=O)cc1 | inactive | –

Compound | activity change, positive = activation | Potency
COc1ccc(CCC(=O)NCCc2csc(-c3ccc(Cl)cc3)n2)cc1 | inactive | –
COc1ccccc1NC(=O)C1=C(C)Nc2nc(SCC(=O)c3ccc(C)cc3)nn2C1c1ccccc1C (configuration not stated) | inactive | –
Cc1cccc(C)c1-n1ncc(C(=O)NCCCN2CCCCC2)c1C1CCN(C(=O)OC(C)(C)C)CC1 | inactive | –
COc1ccc(CNC(=O)Cn2nnc(-c3ccccc3F)n2)cc1 | inactive | –
Cc1cc(C)cc(NC(=O)CCCc2nc(-c3ccccc3Cl)no2)c1 | inactive | –
CCn1cc(C(=O)N2CCN(c3cc(C)ccc3C)CC2)c(=O)c2cc(S(=O)(=O)N(C)C3CCCCC3)ccc21 | inactive | –
CCOc1ccc(-c2cc3c(=O)n(CC(=O)NCc4ccc(OC)cc4)ccn3n2)cc1 | – | 447 nM (active)
Cc1cc(C)c(NC(=O)Cn2c(SCC(=O)NCc3ccccc3)nc3ccccc32)c(C)c1 | inactive | –
CCOC(=O)c1cccc(NC(=O)c2cc(S(=O)(=O)N3CCCC(C)C3)cn2C)c1 (configuration not stated) | inactive | –
CC(=O)c1ccc(NC(=O)c2nc3nc(C)cc(C(F)F)n3n2)cc1 | inactive | –
O=C(Nc1cc(-c2nc3ccccc3o2)ccc1Cl)c1cc([N+](=O)[O-])ccc1N1CCOCC1 | inactive | –
COc1ccc2[nH]c3c(c2c1)CCN(C(=O)CCC1CCCC1)C3c1ccc(F)cc1 (configuration not stated) | inactive | –
CCN(CC)c1ccc(NC(=O)CN2C(=O)c3cccnc3Oc3ccc(Cl)cc32)c(C)c1 | inactive | –
CCOC(=O)N1CCC(NC(=O)c2cnn(-c3cccc(C)c3)c2C2CCN(C(=O)OC(C)(C)C)CC2)CC1 | inactive | –
Cc1ccccc1OCCSc1nc2ccc(NC(=O)c3ccco3)cc2s1 | inactive | –
Cc1cccc(N2CCN(c3ccc(C(=O)O)cc3NC(=O)c3ccccc3F)CC2C)c1 (configuration not stated) | inactive | –
Cc1ccc(-c2cnc(NCc3ccc(C(C)C)cc3)n2C)cc1 | inactive | –
COc1ccc(NC(=O)COCc2cc(-c3ccco3)on2)cc1 | inactive | –
O=C(NCc1ccccc1)C(=O)NCC(c1ccco1)S(=O)(=O)c1ccc(Cl)cc1 (configuration not stated) | inactive | –
Cc1ccc2nc(-c3ccc(C)c(NC(=O)Cc4ccccc4)c3)oc2c1 | inactive | –
CN(Cc1ccccc1)C(=O)CCS(=O)(=O)c1cc(Br)cc2c1N(C(=O)C1CC1)CC2 | inactive | –
CCCS(=O)(=O)Nc1cccc(-c2cn3ccsc3n2)c1 | inactive | –

Compound | activity change, positive = activation | Potency
CCOc1cc(C=C2C(=O)N(c3ccccc3)N=C2C)cc(Cl)c1OCC(=O)OC | inactive | –
Cn1c(=O)cc(OCC(=O)N2CCN(c3ccccc3)CC2)c2ccccc21 | inactive | –
COc1cc(-c2cc3n(C)c(C)c(CCC(=O)Nc4ccc(F)cc4)c(=O)n3n2)cc(OC)c1OC | inactive | –
O=C(Nc1cc(C(F)(F)F)ccc1Cl)c1cc2nc(-c3ccc4c(c3)OCO4)cc(C(F)(F)F)n2n1 | inactive | –
CC1CCCN(S(=O)(=O)c2ccc3[nH]c(=O)cc(C(=O)NCCc4ccc(Cl)cc4)c3c2)C1 (configuration not stated) | inactive | –
O=S(=O)(c1ccc2nc(N3CCN(c4cccc(Cl)c4)CC3)ccc2c1)N1CCCCC1 | inactive | –
Cc1cccc(N2CCN(C(=O)Cn3ncc4c5ccccc5n(C)c4c3=O)CC2C)c1 (configuration not stated) | inactive | –
CCN(CC)CCNc1ncnc2c1cnn2-c1cc(Cl)ccc1C | inactive | –
COc1ccc(-c2onc(C)c2C)cc1S(=O)(=O)NCCc1ccccc1 | inactive | –
C=Cc1c(C)c2cc3nc(cc4[nH]c(cc5nc(cc1[nH]2)C(C)=C5CCC(=O)O)c(CCC(=O)OC)c4C)[C@@]1(C)C3=CC=C(C(=O)OC)[C@H]1C(=O)OC | inactive | –
COc1ccc(CC(=O)N2CC(=O)Nc3ccc(Br)cc3C2c2ccc(F)cc2)cc1OC (configuration not stated) | inactive | –
COc1ccc(CCNC(=O)Cn2c(=O)cc(C(F)(F)F)c3c(C)nn(C)c32)c(OC)c1 | inactive | –
Cc1ccc(C)c(N2CCN(CCCNC(=O)Nc3ccc(Cl)cc3)CC2)c1 | inactive | –
O=c1c(=O)n(Cc2c(F)cccc2Cl)ccn1Cc1ccccc1 | inactive | –
CCOc1ccc(/C=C(\C#N)c2nc3ccccc3c(=O)[nH]2)cc1OC | inactive | –
COCCCNC(=O)c1ccc(NC(=O)c2nsc3ccccc23)cc1 | inactive | –
CCCc1nn2c(=O)cc(COC(=O)c3ccc(NC(=O)COc4ccc(F)cc4)cc3)nc2s1 | inactive | –
COc1ccccc1N1CCN(c2ncnc3onc(-c4ccc(F)cc4)c23)CC1 | inactive | –
COc1cccc(CNC(=O)Cn2ncn3c(cc4ccccc43)c2=O)c1 | inactive | –
CCC(=O)N1c2ccccc2CC1C(=O)N1CCN(c2cccc(OC)c2)CC1 (configuration not stated) | inactive | –
CCCCOc1ccc(C(=O)Nc2cccc(-c3nc4ccccc4o3)c2C)cc1 | inactive | –
COc1ccc(-n2c(=O)c3ccccc3n(Cc3ccccc3Cl)c2=O)cc1 | inactive | –

Compound | activity change, positive = activation | Potency
O=C(NC1CCCCC1)c1ccc(Cn2c(SCc3ccccc3)nc3cccnc32)cc1 | inactive | –
Cc1ccc(NS(=O)(=O)c2ccc3c(c2)CC(=O)N3)cc1Cl | inactive | –
COc1ccc(CN2C(=O)C(NC(=O)c3cccc(C)c3)(C(F)(F)F)N=C2c2ccccc2)cc1 (configuration not stated) | inactive | –
Cc1ccccc1CNC(=O)CSc1nnc(C)c2c(C)n(-c3ccccc3)nc12 | inactive | –
COc1ccc(Cn2ccnc2SCC(=O)NCc2ccco2)cc1 | inactive | –
Cc1ccc(C)c(Cn2c(C)c(CNCc3ccc(F)cc3)c(C(=O)O)c2C)c1 | inactive | –
COc1ccc(-c2cn3nc(N4CCC(C(=O)Nc5cccc(C)c5C)CC4)sc3n2)cc1 | inactive | –
CC(C)c1ccc(C2CC(=O)N3CN(C4CCCCC4)CSC3=C2C#N)cc1 (configuration not stated) | inactive | –
CCOc1ccc(NC(=O)c2c(NCc3cccc(OC)c3OC)sc3c2CCC3)cc1 | inactive | –
CCC(=O)N1c2ccccc2CC1C(=O)N1CCN(c2ccccc2F)CC1 (configuration not stated) | inactive | –
CCOC(=O)c1c(C)[nH]c(C)c1S(=O)(=O)N1CCCC(C(=O)NCc2ccccc2Cl)C1 (configuration not stated) | inactive | –
COc1ccc(NC(=O)CCCc2nnc3n(CCC(C)C)c(=O)c4sccc4n23)c(OC)c1 | inactive | –
COc1ccc(CNC(=O)COCc2cc(-c3cccs3)on2)cc1OC | inactive | –
Cc1cc(Cl)ccc1NC(=O)Cc1ccc(NC(=O)N2CCCCc3ccccc32)cc1 | inactive | –
COc1cc2ccccc2cc1C(=O)Nc1cccc(-c2nc3ccccc3o2)c1 | 4.7% [at 11.5 µM, percent change from vehicle, -100% = no light] (inactive) | –
CSc1ccc(C2C(C(=O)Nc3ccccc3)=C(C)Nc3nc4ccccc4n32)cc1 (configuration not stated) | inactive | –
Cc1ccccc1CCNC(=O)C1CCN(c2nc3ccccc3nc2C(F)(F)F)CC1 | inactive | –
Cc1ccc(S(=O)(=O)N(Cc2nc(-c3ccc(Cl)cc3)no2)C2CCCCC2)cc1 | inactive | –
COc1ccc(-c2nc3ccc(C(=O)NCc4ccc(C)cc4)cc3nc2-c2ccc(OC)cc2)cc1 | inactive | –
O=C(CN1C(=O)COc2ccc(S(=O)(=O)N3CCOCC3)cc21)N1CCN(c2cccc(Cl)c2)CC1 | inactive | –
COc1cccc(-n2ccn(CC(=O)NCc3ccc(C)cc3)c(=O)c2=O)c1 | inactive | –
